Source: PubChem BioAssay
Marburg entry inh – qHTS for inhibitors of binding or entry into cells for Marburg Virus. Potency, µM (titrated, usually from 37.8 µM), without a hit: at the top dose activity change, negative = inhibition, actives largely listed as inhibitors. Marburg virus pseudotyped entry inhibition, cell reporter. 300,000 tested, 1.8% active. AID 540276, 2011; calls by dose curve; tested in HEK293 cells; also: potency is read from the fitted curve at half-maximal effect
Vaccinia mCherry – qHTS for Stage-Specific Inhibitors of Vaccinia Orthopoxvirus: mCherry Reporter Primary qHTS | Vaccinia virus mCherry reporter infection, fluorescence | Potency, µM (highest dose often 36.5 µM), for inactives: top-dose activity change, negative = inhibition, actives largely listed as inhibitors | 310,000 tested, 0.63% active | AID 720579, 2013; calls by dose curve; tested in A549 cells; also: potency is read from the fitted curve at half-maximal effect; nearly all actives have a fitted effect of over 35% in size
Lassa entry inh – qHTS for Inhibitors of binding or entry into cells for Lassa Virus. Lassa virus pseudotype entry inhibition, cell reporter. Potency, µM (series often up to 37.9 µM), without a hit: at the top dose activity change, negative = inhibition, hits mostly inhibitors. 300,000 tested, 1.2% active; calls by dose curve; tested in HEK293 cells; also: potency is read from the fitted curve at half-maximal effect; nearly all actives have a fitted effect of over 50% in size
FMDV antiviral – High Throughput Screening for Foot and Mouth Disease Virus Antivirals; FMDV antiviral cell-based qHTS; Potency, µM (highest dose often 57.9 µM), inactives show top-dose activity change, negative = inhibition, most hits filed as inhibitors; 410,000 tested, 1.2% active; calls by dose curve; tested in HEK293T cells; also: read-out not given here; potency is read from the fitted curve at half-maximal effect; nearly all actives have a fitted effect of over 45% in size
HCMV antiviral – qHTS Assay for inhibitors of the human cytomegalovirus (HCMV). HFF cells, HCMV-luciferase reporter, 72 h; hits give low values. activity change, negative = inhibition, % at 57.5 µM. 410,000 tested, 4.5% active. AID 1259415, 2018; in the data active = activity change below about -60%; inconclusive = no clear call, values can overlap the other calls; inactive = above about -39%
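Human foreskin fibroblasts infected with luciferase-reporter HCMV at MOI 1 PFU/cell, compounds at two doses. Luciferase measured 72 h post infection; normalized to buffer-only basal and Salinomycin (10uM) controls.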
VACV Venus inh – qHTS for Stage-Specific Inhibitors of Vaccinia Orthopoxvirus: Venus Reporter Primary qHTS; Vaccinia virus Venus reporter expression, fluorescence; Potency, µM (top dose mostly 36.5 µM), without a hit: at the top dose activity change, negative = inhibition, actives largely listed as inhibitors; 330,000 tested, 0.46% active; AID 720580, 2013; calls by dose curve; tested in A549 cells; also: potency is read from the fitted curve at half-maximal effect; nearly all actives have a fitted effect of over 30% in size
The depositor's hits bear a star; i = inactive; ? = inconclusive; . = not tested or not shown; + = active, no number; [ ] = dose if it differs, or a comment. Rows were chosen to be rich in hits. Some 6.5% of all compounds tested hit in one or more screens of this group. % is scaled to controls: 0 for no effect and ±100 for the full control effect.

SMILES | Marburg entry inh | Vaccinia mCherry | Lassa entry inh | FMDV antiviral | HCMV antiviral | VACV Venus inh
CCCn1c(=N)c(C(=O)NC(C)c2ccccc2)cc2c(=O)n3ccccc3nc21 (stereo unspecified) | . | ? | -5.6%[46.1 µM] | -11.5% | -1.1 | -19.6%
Cc1cc(SCc2ccc(C(F)(F)F)cc2)nc(=O)[nH]1 | . | . | . | 8.8% | + | .
COc1ccc(Cn2c(C)c(C)c(C#N)c2NC(=O)Nc2cccc(C)c2)cc1 | ? | ? | -58.7% | 12.8% | -66.5* | -20.4%
CCc1ccc(S(=O)(=O)/N=C2\C=C(NS(=O)(=O)c3ccccc3)C(=O)c3ccccc32)cc1 | . | . | . | 71.1% | -36.1 | .
CN1CCN(CCOC2c3ccccc3CSc3ccc(Cl)cc32)CC1 (stereo unspecified) | ? | ? | 20.6µM* | -22.1% | -37.1 | ?
CCC1=Nc2cc(C(=O)NCCN3CCOCC3)ccc2Sc2ccc(Br)cc21 | . | . | . | -26.6% | -30.2 | .
O=C(Nc1cccc(NC(=O)c2ccc(Br)o2)c1)c1ccccc1 | 21.0% | -11.7% | 2.6% | 38.2% | -10.6 | -5.7%
Cc1nc2c(=O)n(C)c(=O)nc-2n(C)n1 | 0.891µM* | ? | 0.562µM* | 2.82µM* | -103.1* | 0.501µM*
c1ccc(C(c2nnnn2C2CCCC2)N2CCN(c3ccccc3)CC2)cc1 (stereo unspecified) | ? | -13.4% | 18.3µM* | -4.0% | -25.0 | -11.5%
O=C1Nc2ccc(Br)cc2/C1=C/C(=O)c1ccccc1 | ? | -15.0% | ? | ? | ? | -21.7%
Cc1ccc(S(=O)(=O)N2C[C@H]3C(=O)C[C@@H](c4ccccc4)N(S(=O)(=O)c4ccc(C)cc4)[C@H]3C[C@H]2c2ccc(Cl)cc2)cc1 | . | -7.1% | . | -25.4% | -85.2* | -11.8%
COc1ccccc1-c1nnc(Nc2nc3c(OC)cccc3s2)o1 | ? | ? | ? | -11.5% | -75.9* | -29.4%
Cc1nn(-c2ccccc2)c(C)c1-c1nnc(-c2c(C)nn(-c3ccccc3)c2C)o1 | ? | -12.0% | ? | 31.6µM* | 2.3 | -1.2%
O=C(c1ccc2c(c1)CCN2S(=O)(=O)c1ccccc1)N1CCN(c2ccc(F)cc2)CC1 | 6.8%[46.1 µM] | i | -0.3%[46.1 µM] | -10.6% | -29.7 | -12.1%
Cc1nn(-c2ccccc2)c(C)c1/C=N/n1c(-c2ccc(C(C)(C)C)cc2)n[nH]c1=S | -25.7% | . | 0.112µM* | -8.1% | -17.7 | -21.6%
C=CC[C@@H](Cc1ccc(F)cc1)C(=O)OC[C@@H]1CCCN1C(=O)[C@@H](CC=C)CC(=O)NCCO | . | i | . | -3.6% | -24.8 | -12.4%
COc1ccc(Cl)cc1NC(=O)C(C)N(C)Cc1ccc(C(F)(F)F)cc1 (stereo unspecified) | ? | i | -9.7% | ? | -87.4* | -16.5%
CCCn1c(C)cc(C(=O)Cn2nnc3ccccc3c2=O)c1C | 14.1µM* | i | ? | 0.0% | 103.3 | -6.4%
CC1(c2ccc3ccccc3c2)NC(=O)N(CC(=O)Nc2cccc(S(=O)(=O)N3CCOCC3)c2)C1=O (stereo unspecified) | ? | -19.3% | 0.1% | 35.5µM* | ? | -4.2%
COc1ccc(-c2csc(NC(=O)Cc3cc(OC)c(OC)c(OC)c3)n2)cc1OC | ? | -23.1% | . | 14.1µM* | ? | -24.7%
CCc1ccc(C2c3c(n[nH]c3C)C(=O)N2c2ccc(C)cc2)cc1 (stereo unspecified) | -1.6%[46.1 µM] | -14.2% | -16.7%[46.1 µM] | 25.2% | 32.3 | -4.3%
O=S(=O)(c1ccc(Cl)cc1)N1CCN(c2ncnc3sccc23)CC1 | ? | -17.6% | ? | 14.1µM* | -68.6* | -28.0%
Cc1ccn2c(C(=O)c3ccc(Cl)cc3)cnc2c1 | ? | -8.2% | 17.8µM* | -12.4% | 33.5 | -3.8%
O=C(CCC(=O)Nc1ccc(Br)cc1)N/N=C/c1ccccc1O | ? | 5.62µM* | ? | 23.6% | -65.6* | ?
Fc1ccc(Nc2nccc(-c3c(-c4ccc(C(F)(F)F)cc4)nn4ncccc34)n2)cc1F | . | . | -4.2% | . | . | .
SMILES | Marburg entry inh | Vaccinia mCherry | Lassa entry inh | FMDV antiviral | HCMV antiviral | VACV Venus inh
COC(=O)[C@@H]1C[C@@]2(O)[C@H](O)[C@H](O)[C@H](O)C[C@H]2N1Cc1cc(OC)cc(OC)c1 | . | -2.3% | . | 2.4% | 7.6 | 9.7%
CN(C)c1ccc(C(=C2C=CC(=[N+](C)C)C=C2)c2c(O)c(S(=O)(=O)[O-])cc3cc(S(=O)(=O)O)ccc23)cc1 | . | ? | . | . | . | -10.7%
CC(C)CC(NS(=O)(=O)c1ccc2[nH]c(=O)c(=O)[nH]c2c1)C(=O)O (stereo unspecified) | ? | i | 0.3% | -8.6% | -32.5 | -2.7%
C/C(=N\NC(=S)Nc1c(C)cccc1C)c1cc2ccccc2o1 | ? | 7.08µM* | ? | -26.4% | -33.0 | ?
ON/C=N/C(=S)Nc1ncc(C(F)(F)F)cc1Cl | ? | i | 1.4%[46.1 µM] | -1.9% | -31.8 | -3.1%
Cc1cccc(-n2ncc3c2CCCC3NC(=O)C2=CC(=O)CC(C)(C)O2)c1C (stereo unspecified) | ? | -8.3% | -21.6% | ? | -67.6* | -13.3%
CCN1CCCC1CNC(=O)c1cnn(-c2nccc(-c3cccs3)n2)c1C(C)C (stereo unspecified) | . | -21.3% | . | 3.1% | . | -10.0%
COc1ccc(S(=O)(=O)/N=C2\C=C(Nc3ccc(O)cc3)C(=O)c3ccccc32)cc1 | ? | 5.01µM* | ? | 7.94µM* | -99.0* | 3.55µM*
Cn1c(=O)c2nncnc2n(C)c1=O | 1.0% | i | 8.1% | -16.1% | -34.8 | -8.5%
O=C(NCc1ccccc1)C1=C[C@H](c2csc3ccccc23)C[C@H](OCc2ccc(CO)cc2)O1 | . | -23.6% | . | 3.9% | -61.0* | ?
COc1ccc(OC)c(Nc2nc(NCc3ccco3)c3ccccc3n2)c1 | 12.6µM* | -22.5% | -9.2%[46.1 µM] | ? | ? | -23.3%
CCC1Sc2ccc(S(=O)(=O)CCC(=O)NCc3ccco3)cc2NC1=O (stereo unspecified) | . | . | . | ? | -31.3 | .
CC(=O)N1c2ccc(S(=O)(=O)N3CCC(C(=O)N4CCN(c5ccc(Cl)cc5)CC4)CC3)cc2CC1C (stereo unspecified) | . | . | . | ? | -74.3* | .
CC(=O)N1CCC2(CC1)OC(=O)C(C)=C2C(=O)NCc1ccc(Cl)cc1 | . | -6.4% | -0.7%[46.1 µM] | -6.3% | ? | -15.1%
CCCCn1c(=O)[nH]c(=O)c2c1nc(Cn1ncc(Cl)c(Cl)c1=O)n2CCC | ? | ? | ? | ? | -100.4* | ?
O=C(Oc1ccccc1N1C(=O)C2CCCCC2C1=O)c1ccc(Cl)cc1 (stereo unspecified) | -19.8% | . | 22.1% | 6.9% | -108.1* | .
COc1ccc(/C(C)=N/NC(=O)c2cccc(S(=O)(=O)N3CCCC3)c2)c(O)c1 | ? | 5.62µM* | ? | -25.6% | -90.3* | ?
C1=CN2CC=Cc3cc(/C=C/c4ccnc5ccccc45)cc(c32)C1 | . | -4.7% | . | . | . | 169.4%
Cc1ccc(Cl)cc1NS(=O)(=O)c1ccc(N2CCCCS2(=O)=O)cc1 | . | -20.3% | 6.6%[46.1 µM] | 11.2µM* | 0.0 | -20.3%
CCOC(=O)C1C=CN=C1C (stereo unspecified) | 14.1% | . | . | . | . | .
CC(=O)C1=C(c2cccc([N+](=O)[O-])c2)N(C(C)=O)n2c(nnc2-c2ccc(C)cc2)S1 | . | -14.5% | 20.2%[46.1 µM] | -15.2% | -37.9 | -4.1%
CC(C)Oc1ccc(/C=N/NC(N)=S)cc1 | ? | 1.12µM* | ? | 21.9% | 35.6 | 1.58µM*
